# Source: the supplement of paper PMC10849652
# The full data set covers some 7,900 targets. This sample favours those with a hit. About 0.6% of all pairs of compound and target were hits. Values without a mark were called inactive.
# Legend:
# Test in all cases: log2 fold change, soluble protein after heating vs DMSO (PISA); higher = thermal stabilisation; K562 cells, 10 uM, 30 min; active = over 0.2 and 3.5 SD of the protein, either way, in both replicates (recomputed)
# [1] = compound: NC(=O)Nc1cc(-c2cccc(F)c2)sc1C(=O)N[C@H]1CCCNC1
# Procedure, shortened: (§1)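 K562 cells (2×10^6 cells/mL) were treated with 10 μM compound for 30 min, and aliquots were heated for 3 min over 48°C-58°C. Pooled aliquots were extracted in PBS with 0.5% NP-40 at 4°C, and the supernatant after 21,000xg for 90 min was measured by TMTpro 16plex LC-MS/MS with channel sums equalised. Reported thermal stability, relative to control samples and from duplicates, is a log2 fold change.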
# [2] = compound: NC(=O)c1cnc(N[C@@H]2CCCC[C@@H]2N)nc1Nc1cccc(-n2nccn2)c1
# Procedure, shortened: as §1
# [3] = compound: NC1(c2ccc(-c3nc4ccn5c(=O)[nH]nc5c4cc3-c3ccccc3)cc2)CCC1
# Procedure, shortened: as §1
# [4] = compound: NCC(=O)Nc1ccc(-n2nc(C(F)(F)F)cc2-c2ccc3c(ccc4ccccc43)c2)cc1
# Procedure, shortened: as §1
# [5] = compound: Nc1ccccc1NC(=O)c1ccc(CNC(=O)OCc2cccnc2)cc1 [entinostat]
# Procedure, shortened: as §1
# [6] = compound: O=C(CCCCCCC(=O)Nc1ccccc1)NO [vorinostat]
# Procedure, shortened: as §1
# [7] = compound: O=C(CCCCCCNC(=O)c1cnc(N(c2ccccc2)c2ccccc2Cl)nc1)NO [citarinostat]
# Procedure, shortened: as §1
# [8] = compound: O=C(O)c1ccc2c(c1)nc(Nc1cccc(Cl)c1)c1ccncc12 [silmitasertib]
# Procedure, shortened: as §1
# [9] = compound: O=C1NC(=O)C(c2cnc3ccccn23)=C1c1cn2c3c(cc(F)cc13)CN(C(=O)N1CCCCC1)CC2
# Procedure, shortened: as §1
# [10] = compound: c1cc(OCCN2CCCCC2)cc(-c2n[nH]c3ccc(-c4nnc[nH]4)cc23)c1
# Procedure, shortened: as §1
# [11] = compound: c1cn2cc(-c3ccc4cn[nH]c4c3)nc(Nc3ccc(N4CCOCC4)cc3)c2n1 [entospletinib]
# Procedure, shortened: as §1
# Sequence of UniProt O76003 (O76003 whole entry, looked up): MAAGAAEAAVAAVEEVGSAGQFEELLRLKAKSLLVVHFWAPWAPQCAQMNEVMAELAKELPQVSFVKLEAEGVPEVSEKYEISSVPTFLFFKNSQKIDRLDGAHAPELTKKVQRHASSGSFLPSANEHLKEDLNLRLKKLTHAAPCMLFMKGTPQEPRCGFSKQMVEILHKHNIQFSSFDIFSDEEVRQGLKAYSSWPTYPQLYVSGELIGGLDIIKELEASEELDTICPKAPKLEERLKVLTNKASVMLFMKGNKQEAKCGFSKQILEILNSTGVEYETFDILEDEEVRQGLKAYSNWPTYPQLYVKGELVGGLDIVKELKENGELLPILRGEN
# Sequence of UniProt O00458 (O00458 whole entry, looked up): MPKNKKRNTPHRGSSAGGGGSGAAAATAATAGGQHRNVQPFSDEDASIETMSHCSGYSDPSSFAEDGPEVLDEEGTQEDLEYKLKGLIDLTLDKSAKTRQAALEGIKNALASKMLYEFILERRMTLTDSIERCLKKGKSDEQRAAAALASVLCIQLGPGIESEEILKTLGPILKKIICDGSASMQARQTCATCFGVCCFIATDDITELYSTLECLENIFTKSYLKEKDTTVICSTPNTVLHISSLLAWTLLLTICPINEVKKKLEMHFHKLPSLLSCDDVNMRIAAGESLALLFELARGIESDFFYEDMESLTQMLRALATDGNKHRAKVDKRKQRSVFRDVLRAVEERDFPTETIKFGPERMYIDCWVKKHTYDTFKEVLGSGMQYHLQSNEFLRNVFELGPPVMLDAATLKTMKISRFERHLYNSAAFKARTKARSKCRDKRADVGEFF
# Sequence of UniProt P55795 (P55795 whole entry, looked up): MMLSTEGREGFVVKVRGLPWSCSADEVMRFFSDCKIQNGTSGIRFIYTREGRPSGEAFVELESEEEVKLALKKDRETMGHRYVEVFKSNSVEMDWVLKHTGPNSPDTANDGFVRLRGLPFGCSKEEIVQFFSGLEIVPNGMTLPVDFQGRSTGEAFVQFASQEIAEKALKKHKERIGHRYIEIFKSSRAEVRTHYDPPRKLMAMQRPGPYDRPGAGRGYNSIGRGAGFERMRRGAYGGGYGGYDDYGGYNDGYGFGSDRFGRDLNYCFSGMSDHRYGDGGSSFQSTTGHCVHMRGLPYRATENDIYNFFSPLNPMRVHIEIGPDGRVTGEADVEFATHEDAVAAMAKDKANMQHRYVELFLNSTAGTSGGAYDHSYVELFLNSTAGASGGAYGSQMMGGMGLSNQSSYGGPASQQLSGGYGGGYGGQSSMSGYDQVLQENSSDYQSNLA
# Sequence of UniProt P08236 (P08236 whole entry, looked up): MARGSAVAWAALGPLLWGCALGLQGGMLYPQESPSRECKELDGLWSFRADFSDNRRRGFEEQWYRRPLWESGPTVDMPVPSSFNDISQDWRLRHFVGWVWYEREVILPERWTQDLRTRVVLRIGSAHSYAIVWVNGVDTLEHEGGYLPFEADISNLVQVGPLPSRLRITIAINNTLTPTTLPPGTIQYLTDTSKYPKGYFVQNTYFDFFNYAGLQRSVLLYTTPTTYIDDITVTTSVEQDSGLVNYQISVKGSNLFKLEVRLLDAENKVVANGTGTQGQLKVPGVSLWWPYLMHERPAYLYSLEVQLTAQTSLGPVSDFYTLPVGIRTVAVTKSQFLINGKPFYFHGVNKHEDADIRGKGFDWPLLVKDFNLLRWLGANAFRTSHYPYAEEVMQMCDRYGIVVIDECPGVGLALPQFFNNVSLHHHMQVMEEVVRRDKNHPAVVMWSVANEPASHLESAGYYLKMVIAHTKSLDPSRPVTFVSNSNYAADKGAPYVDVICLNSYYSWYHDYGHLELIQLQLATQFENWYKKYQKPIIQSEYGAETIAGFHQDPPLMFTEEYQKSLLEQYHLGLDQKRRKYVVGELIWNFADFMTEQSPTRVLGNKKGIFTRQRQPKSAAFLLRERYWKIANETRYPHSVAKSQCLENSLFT
# Sequence of UniProt P15260 (P15260 whole entry, looked up): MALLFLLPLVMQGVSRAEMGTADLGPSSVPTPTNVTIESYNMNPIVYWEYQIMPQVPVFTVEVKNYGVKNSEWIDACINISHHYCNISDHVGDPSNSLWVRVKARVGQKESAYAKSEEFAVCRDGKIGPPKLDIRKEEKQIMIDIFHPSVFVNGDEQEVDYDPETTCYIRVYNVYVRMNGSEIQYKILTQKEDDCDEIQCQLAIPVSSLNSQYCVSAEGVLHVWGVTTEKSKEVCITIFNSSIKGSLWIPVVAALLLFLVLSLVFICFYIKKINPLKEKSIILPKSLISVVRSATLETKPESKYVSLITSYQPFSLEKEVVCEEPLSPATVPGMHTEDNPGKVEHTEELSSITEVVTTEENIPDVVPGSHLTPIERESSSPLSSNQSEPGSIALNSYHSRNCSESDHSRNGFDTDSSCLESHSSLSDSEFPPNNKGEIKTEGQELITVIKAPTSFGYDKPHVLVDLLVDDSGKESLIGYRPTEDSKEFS
# Sequence of UniProt Q8N4A0 (Q8N4A0 whole entry, looked up): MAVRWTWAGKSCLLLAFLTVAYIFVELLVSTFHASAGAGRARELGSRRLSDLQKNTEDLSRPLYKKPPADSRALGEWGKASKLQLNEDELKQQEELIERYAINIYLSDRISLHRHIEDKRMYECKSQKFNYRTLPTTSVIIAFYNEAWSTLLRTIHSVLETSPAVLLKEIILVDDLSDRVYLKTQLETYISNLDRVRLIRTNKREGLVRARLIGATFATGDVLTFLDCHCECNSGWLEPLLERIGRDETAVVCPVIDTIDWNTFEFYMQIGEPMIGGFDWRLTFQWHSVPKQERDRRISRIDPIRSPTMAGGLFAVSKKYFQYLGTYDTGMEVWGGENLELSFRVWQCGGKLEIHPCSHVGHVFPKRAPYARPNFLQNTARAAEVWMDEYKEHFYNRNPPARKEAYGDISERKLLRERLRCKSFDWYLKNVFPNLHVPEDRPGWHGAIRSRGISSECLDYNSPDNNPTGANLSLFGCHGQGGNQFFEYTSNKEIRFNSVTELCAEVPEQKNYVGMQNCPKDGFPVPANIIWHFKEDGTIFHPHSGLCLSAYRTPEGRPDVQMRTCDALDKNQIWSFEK
# Sequence of UniProt Q86UL3 (Q86UL3 whole entry, looked up): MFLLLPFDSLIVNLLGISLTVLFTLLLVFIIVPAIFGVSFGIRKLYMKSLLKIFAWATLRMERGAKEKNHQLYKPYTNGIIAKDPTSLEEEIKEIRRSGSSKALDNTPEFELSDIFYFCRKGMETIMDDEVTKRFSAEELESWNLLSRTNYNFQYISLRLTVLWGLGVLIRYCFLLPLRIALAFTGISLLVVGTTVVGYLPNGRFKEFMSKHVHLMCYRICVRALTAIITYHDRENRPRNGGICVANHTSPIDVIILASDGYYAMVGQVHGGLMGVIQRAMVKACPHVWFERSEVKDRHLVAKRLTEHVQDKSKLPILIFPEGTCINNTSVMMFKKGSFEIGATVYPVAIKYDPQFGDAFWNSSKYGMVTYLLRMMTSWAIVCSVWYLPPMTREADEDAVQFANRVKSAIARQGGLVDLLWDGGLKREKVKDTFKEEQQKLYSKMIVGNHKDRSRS
# Sequence of UniProt P22087 (P22087 whole entry, looked up): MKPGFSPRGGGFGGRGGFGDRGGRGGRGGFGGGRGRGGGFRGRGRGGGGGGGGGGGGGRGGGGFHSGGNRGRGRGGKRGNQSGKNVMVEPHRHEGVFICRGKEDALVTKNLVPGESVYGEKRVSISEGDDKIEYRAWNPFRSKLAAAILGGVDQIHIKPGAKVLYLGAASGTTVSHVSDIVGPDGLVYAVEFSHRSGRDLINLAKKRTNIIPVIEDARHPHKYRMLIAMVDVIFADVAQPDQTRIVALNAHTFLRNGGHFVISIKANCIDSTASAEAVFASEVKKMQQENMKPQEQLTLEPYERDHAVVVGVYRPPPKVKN
# Sequence of UniProt Q7Z4H3 (Q7Z4H3 whole entry, looked up): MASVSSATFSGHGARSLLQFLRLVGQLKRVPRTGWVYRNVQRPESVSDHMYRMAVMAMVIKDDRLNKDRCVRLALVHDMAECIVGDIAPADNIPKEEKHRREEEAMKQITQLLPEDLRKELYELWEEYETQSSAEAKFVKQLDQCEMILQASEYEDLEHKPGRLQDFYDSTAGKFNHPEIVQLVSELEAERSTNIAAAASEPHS
# Sequence of UniProt P60520 (P60520 whole entry, looked up): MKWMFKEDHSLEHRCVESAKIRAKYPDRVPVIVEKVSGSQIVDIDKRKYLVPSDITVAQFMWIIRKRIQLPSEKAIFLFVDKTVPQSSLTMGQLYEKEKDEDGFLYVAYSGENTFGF
# Sequence of UniProt Q9UQC2 (Q9UQC2 whole entry, looked up): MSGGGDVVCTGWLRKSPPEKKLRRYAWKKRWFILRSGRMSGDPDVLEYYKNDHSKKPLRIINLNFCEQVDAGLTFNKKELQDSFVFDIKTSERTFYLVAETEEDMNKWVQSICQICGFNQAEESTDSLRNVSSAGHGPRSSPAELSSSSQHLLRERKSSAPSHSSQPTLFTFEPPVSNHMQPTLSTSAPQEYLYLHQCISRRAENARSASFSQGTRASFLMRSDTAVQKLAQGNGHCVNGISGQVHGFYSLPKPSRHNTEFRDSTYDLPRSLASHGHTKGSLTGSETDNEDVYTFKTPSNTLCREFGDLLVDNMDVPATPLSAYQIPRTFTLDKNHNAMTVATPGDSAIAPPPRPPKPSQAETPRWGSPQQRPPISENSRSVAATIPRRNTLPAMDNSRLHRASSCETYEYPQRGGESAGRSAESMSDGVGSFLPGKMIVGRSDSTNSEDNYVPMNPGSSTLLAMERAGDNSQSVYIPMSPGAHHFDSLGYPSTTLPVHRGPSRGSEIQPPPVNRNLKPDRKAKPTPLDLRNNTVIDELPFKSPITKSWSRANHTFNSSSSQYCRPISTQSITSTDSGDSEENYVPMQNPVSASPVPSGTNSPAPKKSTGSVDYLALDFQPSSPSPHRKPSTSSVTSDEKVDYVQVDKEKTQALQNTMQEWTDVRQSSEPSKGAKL
# Sequence of UniProt Q03013 (Q03013 whole entry, looked up): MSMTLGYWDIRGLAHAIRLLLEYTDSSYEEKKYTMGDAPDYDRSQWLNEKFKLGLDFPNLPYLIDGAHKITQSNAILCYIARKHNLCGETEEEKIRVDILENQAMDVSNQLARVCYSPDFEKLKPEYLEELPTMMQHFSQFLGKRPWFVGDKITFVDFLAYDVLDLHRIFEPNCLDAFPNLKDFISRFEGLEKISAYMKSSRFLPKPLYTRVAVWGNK
Target,log2 fold change [1],log2 fold change [2],log2 fold change [3],log2 fold change [4],log2 fold change [5],log2 fold change [6],log2 fold change [7],log2 fold change [8],log2 fold change [9],log2 fold change [10],log2 fold change [11]
HMG20A (UniProt Q9NP66),0,0.126,-0.054,-0.056,0.064,0.09,0.072,0.069,0,-0.167,-0.049
HRAS (UniProt P01112),0.103,0.233,0.071,0.366 (active),-0.012,-0.009,-0.067,0.003,0,0.007,0.027
H2AZ1 (UniProt P0C0S5),0.067,0.258,0.444,-0.038,0.135,0.19,-0.058,0,0.086,-0.032,-0.001
GUSB (UniProt P08236),-0.044,0.029,0.047,0.067,-0.066,0.049,0.148,-0.011,0.057,-0.059,0.11
HMGB3 (UniProt O15347),0.025,0.153,0.143,0.136,-0.032,-0.044,-0.159,-0.068,-0.043,0.146,0.097
IFRD1 (UniProt O00458),-0.035,-0.275,-0.058,-0.009,-0.08,-0.25,-0.035,0.175,0.022,-0.016,0.243
IFNGR1 (UniProt P15260),-0.116,-0.068,0.27,0.051,-0.123,0.058,0.014,0.055,-0.118,-0.086,-0.019
FBL (UniProt P22087),0.095,0.165,0.455,0.067,-0.109,0.005,-0.109,0.232,0.13,-0.237,0.119
GAB2 (UniProt Q9UQC2),-0.087,-0.268,-0.081,0.018,0.127,0.151,0.182,-0.175,-0.095,-0.21,0.046
HIST2H2BF isoform 2 (UniProt Q5QNW6),0.048,0.225,0.48,-0.029,0.159,0.123,-0.001,-0.064,0.101,0.016,0.06
HNRNPK isoform 2 (UniProt P61978),-0.045,-0.086,-0.073,-0.093,0.056,0.065,0.05,-0.017,-0.137,-0.038,0.064
H2AFX (UniProt P16104),0.054,0.245,0.441,0.041,0.132,0.216,-0.035,0.08,0.077,-0.083,-0.005
HDGFL2 (UniProt Q7Z4V5),-0.273 (active),-0.05,-0.022,-0.052,-0.139,0.024,-0.032,0.033,-0.093,-0.018,-0.008
GALNT4 (UniProt Q8N4A0),-0.013,-0.117,-0.072,-1.32 (active),-0.064,0.055,0.009,0.003,0.051,-0.064,-0.015
GABPA (UniProt Q06546),-0.05,-0.057,-0.203,-0.042,0.108,0.138,0.139,-0.007,-0.13,0.008,-0.01
GAK (UniProt O14976),1.52,0.465,0.145,1.4,-0.072,-0.01,-0.244,0.607,0.236,0.687,0.371
GPAT4 (UniProt Q86UL3),-0.031,0.002,-0.012,-0.028,-0.107,-0.017,0.004,-0.005,-0.077,-0.068,0.055
FANCI (UniProt Q9NVI1),0.139,-0.069,-0.281 (active),-0.08,0.083,0.112,0.099,-0.089,0.033,-0.045,-0.013
HK2 (UniProt P52789),0.003,-0.012,-0.059,0.016,0.022,0.048,0.046,-0.021,-0.065,-0.059,-0.54 (active)
GTF3C4 (UniProt Q9UKN8),-0.015,-0.012,-0.077,-0.04,0.024,-0.103,0.04,0.03,-0.013,-0.019,-0.052
FIBP (UniProt O43427),-0.018,0.023,0.011,-0.117,-0.005,-0.067,0.297,-0.05,-0.031,-0.106,0.455
GABARAPL2 (UniProt P60520),-0.036,-0.088,-0.145,-0.079,-0.011,0.063,0.041,-0.049,-0.048,0.015,-0.032
HNRNPH2 (UniProt P55795),-0.073,-0.03,-0.124,-0.077,0.016,0.114,0.06,0.031,-0.007,-0.086,0.009
GLRX3 (UniProt O76003),0,-0.057,-0.066,-0.042,0.022,-0.013,0.014,0.034,-0.094,-0.024,0.001
FDXR isoform 7 (UniProt P22570),-0.03,-0.044,-0.083,-0.082,-0.006,0.084,0.031,-0.034,-0.197,-0.11,-0.032
HDDC2 (UniProt Q7Z4H3),-0.013,0.111,-0.005,0.032,-0.03,-0.036,0.032,-0.032,0.029,-0.041,-0.001
GSTM4 (UniProt Q03013),-0.071,-0.046,-0.121,0.023,-0.068,-0.013,-0.079,0.137,0.151,0.199,0.036
FHOD1 (UniProt Q9Y613),-0.075,-0.042,0.179,0.051,-0.103,0.034,-0.073,0.177,0.23,-0.085,0.209
